Experiment in all cases: DAPPL (digital affinity profiling via proximity ligation, sequencing); 10 mM Tris-HCl pH 7.5, 50 mM NaCl, 1 mM DTT, 4% glycerol, room temperature, 30 min; GST-TFs on glutathione beads, 16-mer random dsDNA library, 0.1% formaldehyde crosslink after washing; high values mean tight binding
One test concerns the target T1, FEV (Homo sapiens, UniProt Q99581 1-238).
T1 sequence: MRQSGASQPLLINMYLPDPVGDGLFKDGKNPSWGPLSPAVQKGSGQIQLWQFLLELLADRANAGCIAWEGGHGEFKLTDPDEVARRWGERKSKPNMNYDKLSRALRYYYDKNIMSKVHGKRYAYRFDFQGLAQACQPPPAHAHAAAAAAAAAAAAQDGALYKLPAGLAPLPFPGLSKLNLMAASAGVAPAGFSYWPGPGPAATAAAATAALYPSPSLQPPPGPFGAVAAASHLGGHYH
Conditions: protein: recombinant; tags: N-terminal GST; dsDNA, one strand shown. The gist of the method: (§1)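 Beads coated with glutathione captured GST-fused human transcription factors that had been expressed in yeast, and the factors were then given DNA barcodes and pooled with a tag-only sample. The pools were incubated with 200 nmole of a random double-stranded 16-mer DNA library in Tris/NaCl/DTT/glycerol buffer for 30 min at room temperature, washed, crosslinked with 0.1% formaldehyde and proximity-ligated with BsaI/T4 ligase at 37 °C for 1 h. PCR amplification and Illumina NextSeq500 sequencing came last. Binding signal is each hexamer's read frequency for a factor divided by its frequency for the tag-only sample.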

In another test the target is ETV5 (Homo sapiens, UniProt P41161 1-510). As to conditions: protein: recombinant; tags: N-terminal GST; dsDNA, one strand shown. Put shortly: as §1
Chain of ETV5 (P41161 whole entry): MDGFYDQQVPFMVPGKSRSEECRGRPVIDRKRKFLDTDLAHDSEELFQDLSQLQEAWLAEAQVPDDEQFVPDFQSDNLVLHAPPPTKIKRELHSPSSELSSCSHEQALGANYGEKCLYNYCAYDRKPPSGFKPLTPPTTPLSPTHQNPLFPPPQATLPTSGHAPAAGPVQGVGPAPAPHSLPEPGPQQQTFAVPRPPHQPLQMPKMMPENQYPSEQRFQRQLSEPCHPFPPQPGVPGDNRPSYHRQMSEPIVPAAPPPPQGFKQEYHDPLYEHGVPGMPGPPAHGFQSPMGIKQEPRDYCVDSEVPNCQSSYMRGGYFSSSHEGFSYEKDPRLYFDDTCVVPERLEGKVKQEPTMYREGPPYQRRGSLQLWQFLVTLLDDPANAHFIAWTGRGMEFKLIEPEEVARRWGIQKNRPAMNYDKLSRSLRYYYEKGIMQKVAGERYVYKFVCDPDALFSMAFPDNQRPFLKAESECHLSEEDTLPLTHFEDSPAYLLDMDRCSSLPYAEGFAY
The next test has as its target HSF1 (Homo sapiens, UniProt Q00613 1-529). As to conditions: protein: recombinant; tags: N-terminal GST; chain copies: 3; dsDNA, one strand shown. Put shortly: as §1
The next test deals with T2, SPIC (Homo sapiens, UniProt Q8N5J4 1-248).
T2 sequence: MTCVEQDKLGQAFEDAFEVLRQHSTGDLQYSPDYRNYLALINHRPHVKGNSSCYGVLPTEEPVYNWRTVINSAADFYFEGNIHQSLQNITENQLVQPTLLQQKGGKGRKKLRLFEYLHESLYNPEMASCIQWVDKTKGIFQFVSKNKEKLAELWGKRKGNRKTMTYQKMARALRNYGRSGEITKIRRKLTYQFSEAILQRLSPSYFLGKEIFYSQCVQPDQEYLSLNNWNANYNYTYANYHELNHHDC
Conditions: protein: recombinant; tags: N-terminal GST; dsDNA, one strand shown. Put shortly:
as §1

The next test has as its target ELF4 (Homo sapiens, UniProt Q99607 1-663). Conditions: protein: recombinant; tags: N-terminal GST; dsDNA, one strand shown. The gist of the method:
as §1

The target of another test is T3, ELK4 (Homo sapiens, UniProt P28324-2 1-405).
T3 sequence: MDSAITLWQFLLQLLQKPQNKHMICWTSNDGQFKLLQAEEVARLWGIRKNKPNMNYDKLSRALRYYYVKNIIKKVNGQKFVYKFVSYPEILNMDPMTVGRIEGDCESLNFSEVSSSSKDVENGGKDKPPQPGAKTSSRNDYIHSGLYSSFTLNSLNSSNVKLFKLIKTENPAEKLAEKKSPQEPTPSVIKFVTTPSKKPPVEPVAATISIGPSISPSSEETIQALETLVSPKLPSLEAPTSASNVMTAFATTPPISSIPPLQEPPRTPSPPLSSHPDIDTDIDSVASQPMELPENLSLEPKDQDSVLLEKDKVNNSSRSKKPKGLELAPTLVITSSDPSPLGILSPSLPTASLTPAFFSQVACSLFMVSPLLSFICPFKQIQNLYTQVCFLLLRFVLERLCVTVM
Conditions: protein: recombinant; tags: N-terminal GST; dsDNA, one strand shown. The gist of the method:
as §1

The target of the next test is T4, ETV2 (Homo sapiens, UniProt O00321 1-342).
T4 sequence: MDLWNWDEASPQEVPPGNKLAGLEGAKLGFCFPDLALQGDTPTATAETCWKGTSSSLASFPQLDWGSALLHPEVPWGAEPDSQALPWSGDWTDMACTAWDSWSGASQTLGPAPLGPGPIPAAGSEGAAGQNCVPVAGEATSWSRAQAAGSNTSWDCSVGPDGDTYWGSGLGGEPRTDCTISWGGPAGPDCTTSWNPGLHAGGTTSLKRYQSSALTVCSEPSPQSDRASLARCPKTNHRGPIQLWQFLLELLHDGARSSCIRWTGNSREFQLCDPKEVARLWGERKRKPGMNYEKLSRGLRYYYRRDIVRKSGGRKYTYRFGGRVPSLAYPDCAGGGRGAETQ
As to conditions: protein: recombinant; tags: N-terminal GST; dsDNA, one strand shown. Put shortly: as §1

A further test addresses T5, ELF3 (Homo sapiens, UniProt P78545 1-371).
T5 sequence: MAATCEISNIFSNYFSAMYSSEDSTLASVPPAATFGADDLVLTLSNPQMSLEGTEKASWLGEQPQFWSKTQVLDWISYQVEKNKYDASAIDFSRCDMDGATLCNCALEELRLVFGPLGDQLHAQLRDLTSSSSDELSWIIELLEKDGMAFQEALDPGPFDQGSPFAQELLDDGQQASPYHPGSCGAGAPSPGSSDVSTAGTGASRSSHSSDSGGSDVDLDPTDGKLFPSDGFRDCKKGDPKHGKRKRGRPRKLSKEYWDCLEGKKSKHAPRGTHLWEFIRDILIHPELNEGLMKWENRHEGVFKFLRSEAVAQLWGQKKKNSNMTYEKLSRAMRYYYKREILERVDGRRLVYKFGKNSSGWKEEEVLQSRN
As to conditions: protein: recombinant; tags: N-terminal GST; dsDNA, one strand shown. Put shortly: as §1

The target in a further test is CRX (Homo sapiens, UniProt O43186 1-299). As to conditions: protein: recombinant; tags: N-terminal GST; dsDNA, one strand shown. The gist of the method:
as §1

Another test deals with ETV1 (Homo sapiens, UniProt P50549 1-477). Conditions: protein: recombinant; tags: N-terminal GST; dsDNA, one strand shown. The gist of the method:
as §1

The next test has as its target T6, ERF (Homo sapiens, UniProt P50548 1-548).
T6 sequence: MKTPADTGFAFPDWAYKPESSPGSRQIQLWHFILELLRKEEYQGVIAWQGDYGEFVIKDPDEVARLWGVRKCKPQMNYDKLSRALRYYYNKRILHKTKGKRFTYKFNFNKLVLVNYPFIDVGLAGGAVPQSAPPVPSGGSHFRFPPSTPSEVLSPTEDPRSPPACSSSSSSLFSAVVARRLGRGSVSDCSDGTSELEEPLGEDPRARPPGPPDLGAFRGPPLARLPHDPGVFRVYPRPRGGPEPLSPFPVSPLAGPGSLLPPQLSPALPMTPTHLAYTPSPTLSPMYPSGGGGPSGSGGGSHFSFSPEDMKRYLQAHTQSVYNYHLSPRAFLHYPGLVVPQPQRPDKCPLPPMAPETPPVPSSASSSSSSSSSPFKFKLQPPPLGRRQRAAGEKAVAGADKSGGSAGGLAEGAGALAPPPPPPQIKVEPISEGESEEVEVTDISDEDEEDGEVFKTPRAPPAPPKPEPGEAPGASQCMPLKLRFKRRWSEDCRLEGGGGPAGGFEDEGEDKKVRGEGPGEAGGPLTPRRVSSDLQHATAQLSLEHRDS
As to conditions: protein: recombinant; tags: N-terminal GST; dsDNA, one strand shown. Put shortly: as §1

The next test concerns the target T7, ETV3L (Homo sapiens, UniProt Q6ZN32 1-361).
T7 sequence: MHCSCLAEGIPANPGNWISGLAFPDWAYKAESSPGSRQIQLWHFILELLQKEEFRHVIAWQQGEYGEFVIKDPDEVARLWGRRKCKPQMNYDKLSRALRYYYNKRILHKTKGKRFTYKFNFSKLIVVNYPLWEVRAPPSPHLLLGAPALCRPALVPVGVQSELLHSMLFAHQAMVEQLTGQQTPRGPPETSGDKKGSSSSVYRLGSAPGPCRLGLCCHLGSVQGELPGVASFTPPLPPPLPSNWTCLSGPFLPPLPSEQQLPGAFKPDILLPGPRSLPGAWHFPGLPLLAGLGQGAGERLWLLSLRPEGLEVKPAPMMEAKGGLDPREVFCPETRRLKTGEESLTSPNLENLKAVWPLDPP
As to conditions: protein: recombinant; tags: N-terminal GST; dsDNA, one strand shown. Put shortly: as §1

A further test deals with T8, ETS2 (Homo sapiens, UniProt P15036 1-469).
T8 sequence: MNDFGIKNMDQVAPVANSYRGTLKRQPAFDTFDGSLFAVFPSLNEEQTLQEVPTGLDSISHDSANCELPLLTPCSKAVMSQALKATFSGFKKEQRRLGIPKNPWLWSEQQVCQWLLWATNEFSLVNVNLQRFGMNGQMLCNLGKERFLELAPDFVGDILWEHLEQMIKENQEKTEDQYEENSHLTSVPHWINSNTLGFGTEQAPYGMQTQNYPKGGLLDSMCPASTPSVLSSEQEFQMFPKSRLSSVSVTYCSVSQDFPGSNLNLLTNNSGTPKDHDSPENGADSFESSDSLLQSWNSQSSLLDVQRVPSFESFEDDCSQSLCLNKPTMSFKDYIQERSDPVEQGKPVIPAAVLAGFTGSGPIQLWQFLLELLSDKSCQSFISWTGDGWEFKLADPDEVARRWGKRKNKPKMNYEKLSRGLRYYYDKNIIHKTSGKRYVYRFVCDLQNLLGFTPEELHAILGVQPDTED
As to conditions: protein: recombinant; tags: N-terminal GST; dsDNA, one strand shown. Put shortly: as §1

The target of another test is T9, SPDEF (Homo sapiens, UniProt O95238 1-335).
T9 sequence: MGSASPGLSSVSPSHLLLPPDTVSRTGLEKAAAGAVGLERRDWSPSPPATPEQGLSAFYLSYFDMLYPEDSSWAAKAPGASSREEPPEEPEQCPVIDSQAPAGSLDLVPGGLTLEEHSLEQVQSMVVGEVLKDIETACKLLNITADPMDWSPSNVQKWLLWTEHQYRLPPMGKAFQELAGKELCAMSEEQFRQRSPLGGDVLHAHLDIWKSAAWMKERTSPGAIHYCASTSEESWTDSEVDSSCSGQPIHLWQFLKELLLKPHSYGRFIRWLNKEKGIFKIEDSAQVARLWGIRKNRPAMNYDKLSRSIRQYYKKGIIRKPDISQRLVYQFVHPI
Conditions: protein: recombinant; tags: N-terminal GST; dsDNA, one strand shown. Put shortly: as §1

The target of a further test is T10, ETV7 (Homo sapiens, UniProt Q9Y603 1-341).
T10 sequence: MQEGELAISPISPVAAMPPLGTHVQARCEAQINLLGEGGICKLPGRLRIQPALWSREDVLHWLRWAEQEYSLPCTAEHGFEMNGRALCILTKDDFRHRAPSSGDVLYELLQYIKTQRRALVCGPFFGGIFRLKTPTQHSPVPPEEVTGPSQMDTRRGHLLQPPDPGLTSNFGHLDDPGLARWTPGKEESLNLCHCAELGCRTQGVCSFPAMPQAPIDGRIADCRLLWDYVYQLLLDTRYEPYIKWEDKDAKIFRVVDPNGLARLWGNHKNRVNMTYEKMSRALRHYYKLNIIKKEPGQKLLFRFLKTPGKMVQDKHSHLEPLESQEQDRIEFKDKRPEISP
As to conditions: protein: recombinant; tags: N-terminal GST; dsDNA, one strand shown. Put shortly: as §1

The target in another test is T11, ELF5 (Homo sapiens, UniProt Q9UKW6-2 1-255).
T11 sequence: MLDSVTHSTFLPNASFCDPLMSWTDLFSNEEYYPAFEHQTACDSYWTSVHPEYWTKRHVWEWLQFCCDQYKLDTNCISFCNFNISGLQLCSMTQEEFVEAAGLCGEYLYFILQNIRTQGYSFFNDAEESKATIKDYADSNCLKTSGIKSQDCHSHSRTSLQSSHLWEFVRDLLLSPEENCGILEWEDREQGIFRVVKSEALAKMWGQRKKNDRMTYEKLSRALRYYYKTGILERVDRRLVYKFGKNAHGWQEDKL
As to conditions: protein: recombinant; tags: N-terminal GST; dsDNA, one strand shown. The gist of the method: as §1

For another test, the target named is T12, ETV3 (Homo sapiens, UniProt P41162-2 1-143).
T12 sequence: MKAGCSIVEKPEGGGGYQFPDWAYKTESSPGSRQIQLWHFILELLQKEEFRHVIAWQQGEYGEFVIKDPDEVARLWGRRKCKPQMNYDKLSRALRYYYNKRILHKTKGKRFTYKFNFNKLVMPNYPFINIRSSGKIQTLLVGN
As to conditions: protein: recombinant; tags: N-terminal GST; dsDNA, one strand shown. Put shortly:
as §1

Another test has as its target ETV6 (Homo sapiens, UniProt P41212 1-452). Conditions: protein: recombinant; tags: N-terminal GST; dsDNA, one strand shown. The gist of the method:
as §1

Chain of HSF1 (Q00613 whole entry): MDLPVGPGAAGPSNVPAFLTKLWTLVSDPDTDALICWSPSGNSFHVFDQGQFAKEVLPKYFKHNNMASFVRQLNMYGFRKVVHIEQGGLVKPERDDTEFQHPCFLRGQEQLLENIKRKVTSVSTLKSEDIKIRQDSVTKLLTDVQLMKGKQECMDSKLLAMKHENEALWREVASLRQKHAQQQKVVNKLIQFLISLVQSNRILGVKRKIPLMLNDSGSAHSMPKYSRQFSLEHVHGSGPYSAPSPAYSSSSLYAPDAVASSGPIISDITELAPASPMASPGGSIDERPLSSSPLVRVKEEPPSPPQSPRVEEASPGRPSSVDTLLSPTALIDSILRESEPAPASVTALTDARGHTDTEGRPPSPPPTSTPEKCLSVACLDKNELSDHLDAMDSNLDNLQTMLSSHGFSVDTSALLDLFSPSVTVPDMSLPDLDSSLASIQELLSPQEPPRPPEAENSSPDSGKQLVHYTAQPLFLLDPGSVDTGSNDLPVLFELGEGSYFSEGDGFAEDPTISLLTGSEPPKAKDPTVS
Chain of ETV1 (P50549 whole entry): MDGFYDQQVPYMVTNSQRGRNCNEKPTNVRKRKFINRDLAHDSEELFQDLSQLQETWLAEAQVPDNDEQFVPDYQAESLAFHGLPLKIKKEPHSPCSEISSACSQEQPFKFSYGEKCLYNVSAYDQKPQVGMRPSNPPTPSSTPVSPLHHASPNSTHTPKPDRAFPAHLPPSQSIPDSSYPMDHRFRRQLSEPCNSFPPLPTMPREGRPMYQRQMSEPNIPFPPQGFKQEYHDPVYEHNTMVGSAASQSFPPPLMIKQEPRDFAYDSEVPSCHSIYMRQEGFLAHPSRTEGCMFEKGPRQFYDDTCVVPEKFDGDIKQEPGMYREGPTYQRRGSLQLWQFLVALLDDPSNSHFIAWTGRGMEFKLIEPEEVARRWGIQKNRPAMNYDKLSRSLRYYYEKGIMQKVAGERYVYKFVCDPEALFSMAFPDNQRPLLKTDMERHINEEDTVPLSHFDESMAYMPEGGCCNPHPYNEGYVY
Chain of ETV6 (P41212 whole entry): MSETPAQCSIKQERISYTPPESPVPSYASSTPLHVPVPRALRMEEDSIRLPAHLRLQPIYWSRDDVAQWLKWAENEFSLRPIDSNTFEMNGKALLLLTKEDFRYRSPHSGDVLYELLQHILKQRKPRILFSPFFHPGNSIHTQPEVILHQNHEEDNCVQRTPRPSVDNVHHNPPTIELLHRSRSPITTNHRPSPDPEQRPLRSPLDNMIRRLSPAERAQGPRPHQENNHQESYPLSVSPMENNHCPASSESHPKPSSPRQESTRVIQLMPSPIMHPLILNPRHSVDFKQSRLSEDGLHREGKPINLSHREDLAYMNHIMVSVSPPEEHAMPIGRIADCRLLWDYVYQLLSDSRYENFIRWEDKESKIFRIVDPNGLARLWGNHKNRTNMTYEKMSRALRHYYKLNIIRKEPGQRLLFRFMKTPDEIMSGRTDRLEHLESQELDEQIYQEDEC
Chain of ELF4 (Q99607 whole entry): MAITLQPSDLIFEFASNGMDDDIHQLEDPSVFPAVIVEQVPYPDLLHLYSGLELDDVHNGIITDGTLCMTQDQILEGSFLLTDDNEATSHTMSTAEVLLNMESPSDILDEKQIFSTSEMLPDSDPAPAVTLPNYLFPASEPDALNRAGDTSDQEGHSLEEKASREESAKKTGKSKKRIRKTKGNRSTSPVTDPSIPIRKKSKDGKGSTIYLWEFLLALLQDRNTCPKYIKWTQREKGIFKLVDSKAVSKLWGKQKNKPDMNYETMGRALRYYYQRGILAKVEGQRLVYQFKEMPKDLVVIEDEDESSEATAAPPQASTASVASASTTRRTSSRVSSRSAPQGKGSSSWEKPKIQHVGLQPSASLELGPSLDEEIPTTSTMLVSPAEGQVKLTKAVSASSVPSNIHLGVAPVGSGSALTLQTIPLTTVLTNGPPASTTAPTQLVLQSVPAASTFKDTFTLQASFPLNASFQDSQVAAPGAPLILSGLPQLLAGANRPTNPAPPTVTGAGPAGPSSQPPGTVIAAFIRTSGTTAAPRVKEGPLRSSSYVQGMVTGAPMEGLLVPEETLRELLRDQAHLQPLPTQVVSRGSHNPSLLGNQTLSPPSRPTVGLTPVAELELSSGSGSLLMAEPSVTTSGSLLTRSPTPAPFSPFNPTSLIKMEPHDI
Chain of CRX (O43186 whole entry): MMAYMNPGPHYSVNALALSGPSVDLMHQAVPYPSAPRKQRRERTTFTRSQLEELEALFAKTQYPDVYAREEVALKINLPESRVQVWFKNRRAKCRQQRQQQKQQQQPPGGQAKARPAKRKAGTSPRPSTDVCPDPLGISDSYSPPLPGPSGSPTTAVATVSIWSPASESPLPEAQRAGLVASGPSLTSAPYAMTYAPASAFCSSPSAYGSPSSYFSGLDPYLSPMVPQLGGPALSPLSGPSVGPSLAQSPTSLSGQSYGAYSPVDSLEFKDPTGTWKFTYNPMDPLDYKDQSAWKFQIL

For ACATTA, the binding signal in the test with FEV is 1.16 fold enrichment (6-mer frequency, TF over GST control); in the test with ETV5, 1.12 fold enrichment (6-mer frequency, TF over GST control); with HSF1 it was 1.2 fold enrichment (6-mer frequency, TF over GST control); in the test with SPIC it was 1.23 fold enrichment (6-mer frequency, TF over GST control); with ELF4 it was 1.2 fold enrichment (6-mer frequency, TF over GST control); in the test with ELK4, 1.18 fold enrichment (6-mer frequency, TF over GST control). The binding signal was 1.25 fold enrichment (6-mer frequency, TF over GST control) in the test with ETV2; 1.14 fold enrichment (6-mer frequency, TF over GST control) with ELF3; 1.38 fold enrichment (6-mer frequency, TF over GST control) with CRX; 1.29 fold enrichment (6-mer frequency, TF over GST control) with ETV1; 1.21 fold enrichment (6-mer frequency, TF over GST control) with ERF; 1.15 fold enrichment (6-mer frequency, TF over GST control) with ETV3L. Also, the binding signal in the test with ETS2 is 1.19 fold enrichment (6-mer frequency, TF over GST control); with SPDEF, 1.12 fold enrichment (6-mer frequency, TF over GST control); with ETV7 it was 1.15 fold enrichment (6-mer frequency, TF over GST control); with ELF5, 1.1 fold enrichment (6-mer frequency, TF over GST control); in the test with ETV3 it was 1.15 fold enrichment (6-mer frequency, TF over GST control); with ETV6, 1.16 fold enrichment (6-mer frequency, TF over GST control).

The values above are taken from PMC7862700, “An all-to-all approach to the identification of sequence-specific readers for epigenetic DNA modifications on cytosine”.
